Inconclusive results are not listed. Active and inactive are the calls of the source. Unless noted, the call rests on the fitted dose curve; in most records, active means well fitted curve in the direction sought with a large enough effect in the repeat runs; inconclusive means weak or mixed curves; inactive means no such curve, though single readings can be large; an effect the other way counts as inactive or inconclusive.
How the values were obtained:
[1] = A CellTox Green Cytotoxicity Assay to monitor cytotoxicity in HEK293 cells - 32 hour (AID 1224881); further: nearly all actives have a fitted effect of over 40% in size
Method in brief: (§1)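 HEK293 cells, 600/well, were preincubated 5 hours and then exposed to compounds at 37 C for up to 40 hours. A cell-impermeant cyanine dye staining dead-cell DNA was read by fluorescence at 0, 8, 16, 24, 32 and 40 h time points.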

[2] = A CellTox Green Cytotoxicity Assay to monitor cytotoxicity in HepG2 cells - 0 hour (AID 1224882); further: nearly all actives have a fitted effect of over 35% in size
Method in brief: (§2)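 HepG2 cells, 600/well, preincubated 5 h with CellTox Green dye, then exposed to Tox21 compounds in DMSO at 37 C for up to 40 h. Dead-cell DNA fluorescence read at the indicated time point.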

[3] = A CellTox Green Cytotoxicity Assay to monitor cytotoxicity in HepG2 cells - 32 hour (AID 1224883); further: nearly all actives have a fitted effect of over 50% in size; further: potency means the concentration at half of the fitted maximal effect
Method in brief: as §2

[4] = A CellTox Green Cytotoxicity Assay to monitor cytotoxicity in HEK293 cells - 8 hour (AID 1224884); further: nearly all actives have a fitted effect of over 35% in size
Method in brief: as §1

[5] = qHTS RealTime-Glo MT Cell Viability Assay in HepG2 cells - 16 hour (AID 1224885); further: nearly all actives have a fitted effect of over 50% in size
Method in brief: (§3)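 Compound treatment began 5 h after plating HepG2 cells (600/well) with NanoLuc luciferase and prosubstrate. Plates stayed at 37 C for 40 h; luminescence was captured at six time points, 0 h through 40 h.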

[6] = qHTS RealTime-Glo MT Cell Viability Assay in HEK293 cells - 24 hour (AID 1224886); further: top concentration of the series differs between compounds; nearly all actives have a fitted effect of over 50% in size
Method in brief: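 Quantitative high-throughput screen of the Tox21 10K library in HEK293: cells and RealTime-Glo reagents plated together, compound added at 5 h, luminescence monitored through 40 h at 37 C.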

[7] = qHTS RealTime-Glo MT Cell Viability Assay in HEK293 cells - 8 hour (AID 1224887); further: top concentration of the series differs between compounds; nearly all actives have a fitted effect of over 50% in size
Method in brief: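 600 cells/well were plated with the nonlytic NanoLuc/prosubstrate reagent, pre-incubated 5 h, then given 23 nL of compound in DMSO. Incubation at 37 C for 40 h, with luminescence from viable-cell-reduced substrate read repeatedly from 0 h.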

[8] = qHTS RealTime-Glo MT Cell Viability Assay in HepG2 cells - 0 hour (AID 1224889); further: nearly all actives have a fitted effect of over 50% in size
Method in brief: as §3

[9] = A CellTox Green Cytotoxicity Assay to monitor cytotoxicity in HepG2 cells - 8 hour (AID 1224890); further: nearly all actives have a fitted effect of over 45% in size
Method in brief: as §2

[10] = qHTS assay to identify small molecule antagonists of the estrogen receptor alpha (ER-alpha) signaling pathway using the BG1 cell line in the presence of 0.1 nM 17-beta-estradiol - cell viability counter screen (AID 1259241); further: nearly all actives have a fitted effect of over 40% in size
Method in brief: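 Live-cell protease activity (CellTiter-Fluor fluorescence, 30 min) was read in the same wells after VM7Luc4E2 cells had been exposed to compounds with 0.1 nM 17beta-estradiol for 22 hr at 37C.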

[11] = qHTS assay to identify small molecule antagonists of the androgen receptor (AR) signaling pathway using the MDA cell line in the presence of 0.5 nM R1881 - cell viability counter screen (AID 1259242); further: nearly all actives have a fitted effect of over 45% in size
Method in brief: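 MDA-kb2 cells (MMTV-luciferase, AR/GR responsive) were treated with compounds plus 0.5 nM R1881 (final) for 16 hr at 37C, 0% CO2. Viability was then read in the same wells as live-cell protease fluorescence (CellTiter-Fluor, 30 min).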

[12] = target: Androgen receptor (Homo sapiens) (UniProt P10275); assay: qHTS assay to identify small molecule antagonists of the androgen receptor (AR) signaling pathway using the MDA cell line in the presence of 0.5 nM R1881 (AID 1259243); further: nearly all actives have a fitted effect of over 50% in size
Method in brief: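 MDA-kb2 cells (MMTV-luciferase, responsive to AR and GR) at 3,000/well, rested 5 h at 37C, 0% CO2, then given compounds plus 0.5 nM R1881 (final) for 16 hr. Luciferase read with ONE-Glo after 30 min at room temperature.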

[13] = target: Estrogen receptor (Homo sapiens) (UniProt P03372); assay: qHTS assay to identify small molecule antagonists of the estrogen receptor alpha (ER-alpha) signaling pathway using the BG1 cell line in the presence of 0.1 nM 17-beta-estradiol (AID 1259244); further: nearly all actives have a fitted effect of over 50% in size
Method in brief: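 VM7Luc4E2 cells (endogenous full-length ER-alpha, 4×ERE-luciferase), kept 5 days in phenol red-free, charcoal-stripped FBS medium; 4,000 cells/well. Compounds added with 0.1 nM (final) 17beta-estradiol, 22 hr at 37C; luminescence read with ONE-Glo after 30 min.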

[14] = qHTS assay to identify small molecule phospholipidosis (PLD) inducers (AID 1259344; active means well fitted curve in the direction sought with a large enough effect; an effect the other way counts as inactive or inconclusive)
Method in brief: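 Quantitative HTS in HepG2: compound plus LipidTOX Red dye for 24 h, paraformaldehyde fixation with Hoechst 33342, widefield high-content imaging; amiodarone as positive and DMSO as negative control.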

[15] = qHTS assay to identify small molecule HDAC inhibitors (AID 1259364); further: top concentration of the series differs between compounds; nearly all actives have a fitted effect of over 45% in size
Method in brief: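 Wild-type HCT-116 cells, plated overnight at 37 C, exposed to compounds 2 hr at 37 C; luminogenic HDAC-Glo substrate then added 30 min at room temperature. Luminescence reports relative endogenous class I/II HDAC activity.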

[16] = qHTS assay to identify small molecule agonists of the sonic hedgehog signaling (Shh) pathway - cell viability counter screen (AID 1259366); further: nearly all actives have a fitted effect of over 50% in size
Method in brief: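 CellTiter-Fluor fluorescence read-out, 1 hr at 37C, added after 23hr compound exposure. Cells: 3T3 Gli1-Luc, an NIH/3T3 clone with stably integrated Gli1-Luc reporter, plated 4hr before compound.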

[17] = qHTS assay to identify small molecule antagonists of the sonic hedgehog signaling (Shh) pathway - cell viability counter screen (AID 1259367); further: nearly all actives have a fitted effect of over 55% in size
Method in brief: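 Seed 3T3 Gli1-Luc cells at 2,000 per well; incubate 4 hr; add compound in DMSO, then conditioned medium; incubate at 37C with 5% CO2; add CellTiter-Fluor after 23 hr; read fluorescence 1 hr later.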

[18] = qHTS assay to identify small molecule agonists of the sonic hedgehog signaling (Shh) pathway (AID 1259368; calls by dose curve;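 further: NIH/3T3-derived 3T3Gli1-Luc cells carrying a stable Gli1-driven firefly luciferase reporter; series mostly up to about 92 µM; nearly all actives have a fitted effect of over 15% in size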)
Method in brief: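 NIH/3T3-derived 3T3Gli1-Luc cells with stably integrated Gli1-driven firefly luciferase, 2,000 cells/well, compounds added after 4 hr. Incubated 24 hr at 37C, 5% CO2; luminescence read after 30 min with luciferase reagent at room temperature.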

[19] = A CellTox Green Cytotoxicity Assay to monitor cytotoxicity in HEK293 cells - 16 hour (AID 1224888); further: nearly all actives have a fitted effect of over 35% in size
Method in brief: as §1

[20] = qHTS assay to identify small molecule HDAC inhibitors - cell viability counter screen (AID 1259365)
Method in brief: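 HCT-116 (wild type), 1,500 cells/well, overnight 37C/5% CO2; compound in DMSO 2hr; CellTiter-Glo 30min RT; luminescence read.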
On the % scale 0 is the no-effect control and ±100 the full control effect.

Estrogen receptor (Homo sapiens), sequence (P03372 whole entry, looked up): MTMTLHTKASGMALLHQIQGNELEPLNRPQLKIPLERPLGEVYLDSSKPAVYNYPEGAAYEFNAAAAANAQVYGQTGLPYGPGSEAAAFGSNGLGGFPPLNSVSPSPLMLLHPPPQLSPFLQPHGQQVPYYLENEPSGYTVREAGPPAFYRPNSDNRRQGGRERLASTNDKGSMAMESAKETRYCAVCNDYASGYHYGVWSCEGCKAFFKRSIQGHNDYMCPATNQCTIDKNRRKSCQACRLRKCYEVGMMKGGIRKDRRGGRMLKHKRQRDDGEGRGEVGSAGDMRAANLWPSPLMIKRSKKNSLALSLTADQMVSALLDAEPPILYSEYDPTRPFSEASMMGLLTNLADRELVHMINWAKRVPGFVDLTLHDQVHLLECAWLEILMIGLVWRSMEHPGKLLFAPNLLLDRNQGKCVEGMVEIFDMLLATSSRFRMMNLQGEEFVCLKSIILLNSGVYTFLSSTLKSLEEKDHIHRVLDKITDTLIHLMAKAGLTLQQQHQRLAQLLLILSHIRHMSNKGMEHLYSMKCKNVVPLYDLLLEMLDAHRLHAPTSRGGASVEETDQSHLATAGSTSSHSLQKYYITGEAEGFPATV
Androgen receptor (Homo sapiens), sequence (P10275 whole entry, looked up): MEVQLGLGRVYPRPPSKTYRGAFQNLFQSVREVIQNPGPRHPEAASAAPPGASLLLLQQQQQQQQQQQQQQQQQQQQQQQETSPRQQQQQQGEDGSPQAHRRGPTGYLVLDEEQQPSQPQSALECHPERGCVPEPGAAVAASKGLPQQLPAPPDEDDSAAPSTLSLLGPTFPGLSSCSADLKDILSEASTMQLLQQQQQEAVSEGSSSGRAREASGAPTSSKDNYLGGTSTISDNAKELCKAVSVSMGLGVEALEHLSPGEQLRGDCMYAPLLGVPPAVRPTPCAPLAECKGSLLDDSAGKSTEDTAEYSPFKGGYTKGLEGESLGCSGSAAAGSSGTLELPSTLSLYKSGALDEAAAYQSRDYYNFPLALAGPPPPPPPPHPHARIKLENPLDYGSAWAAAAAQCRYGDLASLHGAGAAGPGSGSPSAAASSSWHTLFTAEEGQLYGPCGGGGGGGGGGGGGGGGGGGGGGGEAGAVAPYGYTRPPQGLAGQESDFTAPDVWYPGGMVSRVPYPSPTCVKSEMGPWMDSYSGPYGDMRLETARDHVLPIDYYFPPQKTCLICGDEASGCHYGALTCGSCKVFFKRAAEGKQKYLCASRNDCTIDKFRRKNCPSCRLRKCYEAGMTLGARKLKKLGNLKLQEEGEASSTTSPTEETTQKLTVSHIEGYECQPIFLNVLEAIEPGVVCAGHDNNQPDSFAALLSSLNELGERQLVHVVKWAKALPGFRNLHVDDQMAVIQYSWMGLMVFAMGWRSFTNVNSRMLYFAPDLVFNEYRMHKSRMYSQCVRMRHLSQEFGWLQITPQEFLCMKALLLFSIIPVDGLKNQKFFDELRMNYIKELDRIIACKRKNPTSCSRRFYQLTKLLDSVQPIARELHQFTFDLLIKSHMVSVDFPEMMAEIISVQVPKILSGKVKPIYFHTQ

CC(=O)OC[C@H]1O[C@@H](n2ncc(=O)[nH]c2=O)[C@H](OC(C)=O)[C@@H]1OC(C)=O
inactive: Potency [1] | Potency [2] | Potency [3] | Potency [4] | Potency [5] | Potency [6] | Potency [7] | Potency [8] | Potency [9] | Potency [10] | Potency [11] | Potency [12] | Potency [13] | Potency [14] | Potency [15] | Potency [16] | Potency [17] | outcome [18]

CC/C=C\CCOC(=O)CC
inactive: Potency [1] | Potency [2] | Potency [3] | Potency [4] | Potency [5] | Potency [6] | Potency [7] | Potency [19] | Potency [9] | Potency [11] | Potency [15] | Potency [20] | Potency [16] | Potency [17] | outcome [18]

CN1C[C@H]2c3ccccc3Oc3ccc(Cl)cc3[C@@H]2C1
active: Potency [3] 26.8 µM
inactive: Potency [1] | Potency [2] | Potency [4] | Potency [5] | Potency [6] | Potency [7] | Potency [19] | Potency [10] | Potency [11] | PLD induction [14] 1.39% [at 7.66 µM] | Potency [15] | outcome [18]

CCCCCCCCO[C@@H]1O[C@H](CO)[C@@H](O)[C@H](O)[C@H]1O
inactive: Potency [1] | Potency [2] | Potency [3] | Potency [4] | Potency [5] | Potency [6] | Potency [7] | Potency [19] | Potency [8] | Potency [9] | Potency [10] | Potency [11] | Potency [13] | Potency [15] | Potency [20] | Potency [16] | Potency [17] | outcome [18]

O=C1C(O)=C(O)C(=O)C(O)=C1O
inactive: Potency [1] | Potency [2] | Potency [3] | Potency [4] | Potency [5] | Potency [6] | Potency [7] | Potency [19] | Potency [8] | Potency [10] | Potency [11] | Potency [13] | Potency [14] | Potency [15] | Potency [20] | Potency [16] | Potency [17] | outcome [18]

CCCCc1ncc(/C=C(\Cc2cccs2)C(=O)O)n1Cc1ccc(C(=O)O)cc1
inactive: Potency [1] | Potency [2] | Potency [3] | Potency [4] | Potency [5] | Potency [6] | Potency [7] | Potency [19] | Potency [10] | Potency [11] | Potency [14] | Potency [15] | Potency [20] | Potency [16] | Potency [17] | outcome [18]

CCCCCCCCCCCC(=O)OC[C@@H](O)[C@H]1OC[C@H](OCCO)[C@H]1OCCO
inactive: Potency [1] | Potency [2] | Potency [3] | Potency [4] | Potency [5] | Potency [6] | Potency [7] | Potency [19] | Potency [8] | Potency [9] | Potency [10] | Potency [11] | Potency [15] | Potency [20] | Potency [16] | Potency [17] | outcome [18]

From PubChem BioAssay (Tox21)
